Measured values from PubChem BioAssay (Tox21).
Where “and” joins values, the source holds several entries; their conditions need not be identical. Identical values can stand only once. Inconclusive results are not listed. Entries that show only a call come without a potency. Some structures have more than one record in an assay (separate samples or runs), and their calls can disagree. Calls of active or inactive are those of the source. Unless noted, calls come from the whole dose curve; as a rule, active = well fitted curve in the direction sought with a large enough effect in the repeat runs; inconclusive = weak or mixed curves; inactive = no such curve, though single readings can be large; an effect the other way counts as inactive or inconclusive.

Columns and labels:
[1] = qHTS assay to identify small molecule agonists of the hypoxia (HIF-1) signaling pathway - cell viability counter screen (AID 1224844; calls by dose curve; note: nearly all actives have a fitted effect of over 50% in size; note: potency is the fitted concentration of half-maximal effect)
Procedure, shortened: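 In this counter screen, HRE-bla ME-180 cell viability after 17 hrs of compound exposure at 37C was read by CellTiter-Glo luminescence, multiplexed with the beta-lactamase reporter measurement.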

[2] = qHTS assay to identify small molecule agonists of H2AX (AID 1224845; active = well fitted activation curve with a large enough effect in the signal ratio in the repeat runs, not every such curve was filed as active; the % refers to the signal ratio; note: potency is the fitted concentration of half-maximal effect)
Procedure, shortened: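 Phospho-H2AX Ser139 measured by HTRF (ex 320 nm; em 665 and 620 nm) after 24 hr antibody incubation. Compounds, 15 concentrations, 0.76% DMSO, were applied to CHO-K1 cells for 3hr at 37C before lysis.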

[3] = qHTS assay to identify small molecule agonists of H2AX - cell viability counter screen (AID 1224847; calls by dose curve; note: nearly all actives have a fitted effect of over 30% in size; note: potency is the fitted concentration of half-maximal effect)
Procedure, shortened: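 CHO-K1 cells plated overnight at 37C, then exposed 3 h at 37C to compounds at 15 concentrations (0.76% DMSO final). Viability by CellTiter-Glo luminescence after 30 min at room temperature.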

[4] = qHTS assay to identify small molecule antagonists of the estrogen related receptor (ERR) signaling pathway from Tox21 library (AID 1224848); note: nearly all actives have a fitted effect of over 50% in size; note: potency is the fitted concentration of half-maximal effect
Procedure, shortened: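 ERR cell line, 2,000 cells/well. 6 h settle, then compound (DMSO) added; 18 h at 37 C; ONE-Glo luminescence after 30 min RT.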

[5] = qHTS assay to identify small molecule agonists of the estrogen related receptor (ERR) signaling pathway from Tox21 library (AID 1224849; calls by dose curve; note: nearly all actives have a fitted effect of over 15% in size); details: ERR reporter cell line, ONE-Glo luciferase, 18 h
Procedure, shortened: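 Luciferase activity in ERR pathway reporter cells served as the agonist readout; exposure lasted 18 h at 37 C, with ONE-Glo detection after 30 min at room temperature.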

[6] = qHTS RealTime-Glo MT Cell Viability Assay in HEK293 cells - 32 hour (AID 1224868); note: nearly all actives have a fitted effect of over 50% in size; note: potency is the fitted concentration of half-maximal effect
Procedure, shortened: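 Cells + reagent dispensed (600 cells/well, HEK293) → 5 h at 37 C/5% CO2 → 23 nL compound in DMSO pinned → 40 h at 37 C → luminescence read at 0, 8, 16, 24, 32, 40 h.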

[7] = A CellTox Green Cytotoxicity Assay to monitor cytotoxicity in HEK293 cells - 0 hour (AID 1224869); note: nearly all actives have a fitted effect of over 50% in size; note: potency is the fitted concentration of half-maximal effect
Procedure, shortened: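 Real-time, in one plate: 600 HEK293 cells/well with dead-cell DNA dye, pinned compound after 5 h, 37 C incubation over 40 h; viable cells give no appreciable fluorescence.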

[8] = qHTS RealTime-Glo MT Cell Viability Assay in HepG2 cells - 40 hour (AID 1224870); note: nearly all actives have a fitted effect of over 50% in size
Procedure, shortened: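 Real-time viability: cells seeded at 600 per well together with NanoLuc and cell-permeant prosubstrate, compounds added after 5 h incubation. Luminescence tracked at 0, 8, 16, 24, 32 and 40 h of exposure.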

[9] = qHTS RealTime-Glo MT Cell Viability Assay in HepG2 cells - 24 hour (AID 1224867); note: nearly all actives have a fitted effect of over 50% in size
Procedure, shortened: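 Real-time, nonlytic viability: 600 HepG2 cells/well mixed with NanoLuc enzyme plus prosubstrate; 5 h settle, compound (DMSO) added by pintool; luminescence monitored over 40 h at 37 C.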

[10] = qHTS assay to identify small molecule agonists of the hypoxia (HIF-1) signaling pathway (AID 1224846; active = well fitted activation curve with a large enough effect in the signal ratio in the repeat runs, not every such curve was filed as active; the % refers to the signal ratio)
Procedure, shortened: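 ME-180 HRE-bla reporter cells; compounds in DMSO, 17 h at 37C; read-out beta-lactamase via CCF4-AM FRET.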

SMILES	Potency [1]	Potency [2]	Potency [3]	Potency [4]	activity change, positive = activation ([5]; at 92.4 µM (top of the series))	Potency [6]	Potency [7]	outcome [8]	outcome [9]	outcome [10]	activity change, positive = activation ([5]; at 42.5 µM (top of the series))
Nc1ncc([N+](=O)[O-])s1	inactive	inactive	inactive	inactive	2.32% (inactive) and 6.46% (inactive)	inactive	inactive	inactive			
CCCCC(CC)C(=O)Cl (stereo not drawn)	inactive	inactive	inactive			inactive	inactive	inactive	inactive		
CNC(=O)O/N=C/C(C)(C)S(C)=O (stereo not drawn)	inactive	inactive	inactive				inactive	inactive	inactive	inactive	
CNC(=O)O/N=C/C(C)(C)SC	inactive	inactive	inactive	inactive	5.2% (inactive) and 5.41% (inactive)		inactive	inactive	inactive		
CNc1cnn(-c2cccc(C(F)(F)F)c2)c(=O)c1Cl	inactive	inactive	inactive				inactive	inactive		inactive	
NNc1ccccc1	inactive	inactive	inactive				inactive	inactive	inactive	inactive	
Oc1c(Br)cc(Br)cc1Br	inactive	inactive	inactive				inactive	inactive		inactive	
CCOP(=S)(OCC)Oc1ccc([N+](=O)[O-])cc1	inactive	inactive	inactive				inactive	inactive		inactive	
CSc1nnc(C(C)(C)C)c(=O)n1N	inactive	inactive	inactive			inactive	inactive	inactive		inactive	
O=[N+]([O-])c1cc([As](=O)(O)O)ccc1O	inactive	inactive	inactive	inactive	-21.2% (inactive) and 4.02% (inactive)		inactive	inactive			-1.93% (inactive)
CC(C)(C)C(=O)CCl	inactive	inactive	inactive	inactive	2.78% (inactive) and 6.55% (inactive)		inactive	inactive	inactive		
CCSC(=O)N1CCCCCC1	inactive	inactive	inactive	inactive	-10.2% (inactive) and -0.0309% (inactive)		inactive	inactive	inactive		
CNCC(O)c1ccc(O)cc1 (stereo not drawn)	inactive	inactive	inactive	inactive	2.21% (inactive)	inactive	inactive	inactive			12.7% (inactive)
Nc1nc(N)nc(NC2CC2)n1	inactive	inactive	inactive	inactive	-4.5% (inactive) and 0.923% (inactive)		inactive	inactive	inactive		7.96% (inactive)
c1ccc2c(c1)CCCC2	inactive	inactive	inactive			inactive	inactive	inactive		inactive	
O=C(O)c1cc(Oc2ccc(C(F)(F)F)cc2Cl)ccc1[N+](=O)[O-]	inactive	inactive	inactive	inactive	-1% (inactive) and -14.6% (inactive) and -4.43% (inactive)		inactive	inactive	inactive		9.01% (inactive)
Cl[C@H]1OCCO[C@@H]1Cl	inactive	inactive	inactive	inactive	-1.08% (inactive) and -4.01% (inactive)		inactive	inactive			
Cc1ccccc1N	inactive	inactive	inactive			inactive	inactive	inactive		inactive	
Nc1cccc(Cl)c1	inactive	inactive	inactive	inactive	7.3% (inactive) and -16.4% (inactive)	inactive and 21.9 µM (active)	inactive	inactive			
CC(C)c1cccc(C(C)C)c1O	inactive	inactive	50.5 µM (active) and inactive	inactive	-9.76% (inactive) and -27.6% (inactive)	inactive	inactive and 38.9 µM (active)	inactive	inactive		-0.995% (inactive)
C=CC(=O)OCC(CC)CCCC (stereo not drawn)	inactive	inactive	inactive	inactive	0.98% (inactive) and -12% (inactive)	inactive	inactive	inactive	inactive		

SMILES	Potency [1]	Potency [2]	Potency [3]	Potency [4]	activity change, positive = activation ([5]; at 92.4 µM (top of the series))	Potency [6]	Potency [7]	outcome [8]	outcome [9]	outcome [10]	activity change, positive = activation ([5]; at 42.5 µM (top of the series))
CN(C)CCC#N	inactive	inactive	inactive				inactive	inactive		inactive	
CN(C)C(=O)C(c1ccccc1)c1ccccc1	inactive	inactive	inactive			inactive	inactive	inactive		inactive	
Cc1cc(Cl)ccc1OC(C)C(=O)O (stereo not drawn)	inactive	inactive	inactive			inactive	inactive	inactive		inactive	
[N-]=[N+]=CC(=O)OC[C@H](N)C(=O)O	inactive	inactive	inactive	inactive	5.95% (inactive)	inactive	38.9 µM (active) and inactive	inactive			3.09% (inactive)
Cc1ccc(N=C=O)cc1N=C=O	24.5 µM (active) and inactive	inactive	inactive	inactive	1.23% (inactive) and -0.244% (inactive) and 4.95% (inactive)	inactive	inactive	inactive	inactive		
C=CC#N	inactive	inactive	inactive	inactive	0.57% (inactive) and 1.17% (inactive)	inactive	inactive	inactive			
Cc1cccc(N)c1	inactive	inactive	inactive	inactive	7.86% (inactive) and 1.47% (inactive) and 12% (inactive)	inactive	inactive	inactive			
O=[N+]([O-])c1ccc(Cl)c(Cl)c1	inactive	inactive	inactive	inactive	-0.469% (inactive) and -6.92% (inactive)	inactive	inactive	inactive			
O=C(O)CCCc1ccc(N(CCCl)CCCl)cc1	inactive	56.9 µM (active)	inactive				inactive	inactive		inactive	
CCOP(=S)(OCC)Oc1cc(C)nc(C(C)C)n1	inactive	inactive	inactive				inactive	inactive		inactive	
C[C@H]1C(=O)O[C@@H]2CCN3CC=C(COC(=O)[C@](C)(O)[C@]1(C)O)[C@H]23	inactive		inactive				inactive	inactive	inactive		
ClCCOCCCl	inactive	inactive	inactive			inactive	inactive	inactive	inactive		
C[C@]12CC[C@H](O)CC1=CC[C@@H]1[C@@H]2CC[C@]2(C)C(=O)CC[C@@H]12	inactive	inactive	89.8 µM (active) and inactive				inactive	inactive	inactive		
O=C(O)C1C(C(=O)O)C2(Cl)C(Cl)=C(Cl)C1(Cl)C2(Cl)Cl (stereo not drawn)	inactive	inactive	inactive			inactive	inactive	inactive			
Cc1cccc(C)c1NC(=O)CN1CCCC1=O	inactive	inactive	inactive				inactive	inactive	inactive		
FC(F)(F)c1ccc(Cl)cc1	inactive	inactive	inactive				inactive	inactive	inactive		
C=CC(=O)OCCCCCC(C)C	inactive	inactive	inactive			inactive	inactive	inactive	inactive		
Clc1cnc(Oc2ccc(Oc3ncc(Cl)cc3Cl)cc2)c(Cl)c1	inactive	inactive	inactive			inactive	inactive	inactive			
N#Cc1cccc(C#N)c1	inactive	inactive	inactive				inactive	inactive	inactive		
CC(=O)C1CCOC1=O (stereo not drawn)	inactive	inactive	inactive			inactive	inactive	inactive	inactive		
O=C(O)C(Br)Br	inactive	inactive	inactive				inactive	inactive			

SMILES	Potency [1]	Potency [2]	Potency [3]	Potency [4]	activity change, positive = activation ([5]; at 92.4 µM (top of the series))	Potency [6]	Potency [7]	outcome [8]	outcome [9]	outcome [10]	activity change, positive = activation ([5]; at 42.5 µM (top of the series))
Cc1cccc(C)c1N	inactive	inactive	inactive				inactive	inactive			
O=[N+]([O-])c1ccc(Cl)cc1	inactive	inactive	inactive			inactive	inactive	inactive			
CC12CC1(C)C(=O)N(c1cc(Cl)cc(Cl)c1)C2=O (stereo not drawn)	inactive	inactive	inactive			inactive	inactive	inactive			
Cc1cccc(N)c1C	inactive	inactive	inactive			inactive	inactive	inactive	inactive		
C/C=C/c1ccc2c(c1)OCO2	inactive	inactive	inactive			inactive	inactive	inactive			
Nc1ccc([As](=O)(O)O)cc1	inactive	inactive	inactive			inactive	inactive	inactive			
O=C(O)COc1ccccc1	inactive	inactive	inactive				inactive	inactive	inactive		
Cl/C=C/Cl	inactive	inactive	inactive				inactive	inactive	inactive		
O=C/C=C/c1ccccc1	inactive	inactive	inactive			inactive	inactive	inactive	inactive		
CNC(=O)O/N=C/C(C)(C)S(C)(=O)=O	inactive	inactive	inactive				inactive	inactive			
COP(=S)(OC)SCN1C(=O)c2ccccc2C1=O	inactive	inactive	inactive			inactive	inactive	inactive			
CCOC(=O)CC(SP(=O)(OC)OC)C(=O)OCC (stereo not drawn)	inactive	inactive	inactive			inactive	inactive	inactive	inactive		
COP(=S)(OC)Oc1ccc(SC)c(C)c1	inactive	inactive	inactive			inactive	inactive	inactive			
CCCCCCCCCCCCCCCCCC(=O)O	inactive	inactive	inactive			inactive	inactive	inactive			
Oc1ccc(Cl)cc1	inactive	inactive	inactive			inactive	inactive	inactive	inactive		
N#CN=C(N)N	inactive	inactive	inactive			inactive	inactive	inactive			
COc1cc(-c2ccc(N)c(OC)c2)ccc1N	inactive		inactive	inactive and 46.3 µM (active)		inactive and 37.1 µM (active)	inactive	inactive	inactive	inactive	
O=S(=O)(O)OOS(=O)(=O)O	inactive	inactive	inactive				inactive	inactive	inactive		
CN1C(=O)CCS(=O)(=O)C1c1ccc(Cl)cc1 (stereo not drawn)	inactive	inactive	inactive			inactive	inactive	inactive	inactive		
Nc1ccc(N)cc1	inactive	inactive	inactive			inactive	inactive	inactive	inactive		
